From PubChem BioAssay
HepG2 viability: counter-screen for TGF-b inhibitors: cytotoxicity in HepG2 cells; Potency, µM (titrated, usually from 46.1 µM), usual class: cytotoxic; AID 588856; 410,000 compounds, 0.76% hits; HepG2 CAGA-GFP viability, ATP luminescence, 18 h
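CellTiter-Glo luminescence gave cytotoxicity after 18 hours at 37 degrees C. The cells were HepG2 CAGA-GFP in 1% FBS DMEM, stimulated with 500 pg/mL TGF-beta after compound addition. %Activity was normalised to no-cell wells (complete cell-killing) and DMSO (no toxicity), and curves were fitted and classified.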
TDP1 cell noCPT: qHTS for Inhibitors of human tyrosyl-DNA phosphodiesterase 1 (TDP1): qHTS in cells in absence of CPT; DT40 Tdp1-/- hTDP1 cells, no CPT, ATP luminescence, 48 h; Potency, µM (top dose mostly 46.2 µM), actives largely listed as inhibitors; 420,000 compounds, 15% hits; AID 686978, 2013; also: nearly all actives have a fitted effect of over 55% in size
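No-CPT arm: Tdp1-/-;hTDP1 DT40 cells (400/well) plus compounds, incubated ≥48 hr at 37 °C. Readout CellTiter-Glo luminescence.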
IL-1B inflam inh: inflammasome signaling inhibition, IL-1 beta readout; THP-1 LPS/ATP IL-1B secretion, AlphaLISA, 16 h; hits give low values; AID 743279; 360,000 compounds, 4.7% hits; activity change, % at 57.5 µM; in the data active = activity change below about -50%; inconclusive = mostly about -30% to -49%
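THP-1 cells pretreated 1 hr with compounds (up to 57.5 uM final), then stimulated with LPS (250 ng/mL final) plus ATP (1.25 mM final); secreted IL-1B measured by AlphaLISA after 16 hr, decreased signal indicating inhibition.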
DT40 TDP1 CPT: DT40-hTDP1 cell growth loss with CPT; AID 686979; chicken DT40 Tdp1-/-;hTDP1 cells + 20 nM CPT, ATP luminescence, 48 h; 420,000 compounds, 12% hits; Potency, µM (top dose mostly 46.2 µM), hits mostly inhibitors; also: nearly all actives have a fitted effect of over 55% in size
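Cell growth measured by CellTiter-Glo luminescence after a minimum 48 h, 37 C compound exposure with 20 nM CPT in Tdp1-knockout DT40 cells stably expressing hTDP1, seeded 400/well; qHTS titration format.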
TGFb inhibitor: blocks TGF-b signaling | HepG2 CAGA-GFP TGF-b/SMAD3 reporter, GFP fluorescence, 18 h; TGF-beta stimulated, 500 pg/mL final | Potency, µM (series often up to 46.1 µM), hits mostly inhibitors | 410,000 compounds, 1.2% hits | AID 588855; also: nearly all actives have a fitted effect of over 65% in size
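HEPG2 CAGA-GFP cells (1000/well, DMEM with 1% FBS) were pre-incubated 2 h at 37 degrees C, given compound by pin tool, then stimulated with TGF-beta at 500 pg/mL final for 18 h before per-cell GFP fluorescence imaging.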
TDP1 inh: inhibitors of human tyrosyl-DNA phosphodiesterase TDP1. Q9NUW8. recombinant TDP1, AlphaScreen DNA substrate cleavage. Potency, µM (doses to about 130 µM), hits mostly inhibitors. 350,000 compounds, 0.28% hits. AID 485290; also: nearly all actives have a fitted effect of over 40% in size
Target sequence (Q9NUW8 whole entry, looked up): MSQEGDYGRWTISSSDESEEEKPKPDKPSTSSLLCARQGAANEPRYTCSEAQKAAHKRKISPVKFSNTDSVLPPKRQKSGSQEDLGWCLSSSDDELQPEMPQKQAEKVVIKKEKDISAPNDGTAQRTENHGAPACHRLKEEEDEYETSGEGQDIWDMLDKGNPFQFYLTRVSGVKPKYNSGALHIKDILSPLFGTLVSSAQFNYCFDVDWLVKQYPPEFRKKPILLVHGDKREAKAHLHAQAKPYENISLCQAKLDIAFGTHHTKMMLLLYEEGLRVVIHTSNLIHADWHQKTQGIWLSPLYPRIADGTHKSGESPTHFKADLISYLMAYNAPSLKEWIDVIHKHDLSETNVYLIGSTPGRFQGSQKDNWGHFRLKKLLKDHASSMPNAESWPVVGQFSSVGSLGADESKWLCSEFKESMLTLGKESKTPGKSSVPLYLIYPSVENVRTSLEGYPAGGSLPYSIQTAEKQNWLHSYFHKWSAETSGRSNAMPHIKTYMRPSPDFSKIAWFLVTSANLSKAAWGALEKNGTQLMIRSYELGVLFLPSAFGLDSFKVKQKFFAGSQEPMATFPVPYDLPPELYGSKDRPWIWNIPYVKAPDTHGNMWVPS
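Here, a 5' biotin and 3' phosphotyrosine-FITC DNA oligonucleotide reports Tdp1 activity: intact substrate bridges AlphaScreen beads, while cleavage leaves a 3' phosphate and drops signal. All incubations at room temperature.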
Numbers stand for hits; – = inactive; ? = inconclusive; · = no result shown; [ ] = another dose, or the depositor's remark. Sampled rows, rich in hits. Any-hit rate of the full collection: about 19%. Unless noted, calls follow the shape of the dose curve; as a rule, active = well fitted curve in the direction sought with a large enough effect; inconclusive = small, poorly fitted or top-dose-only effect, or another doubt; inactive = no such curve, though single readings can be large; an effect the other way counts as inactive or inconclusive.

SMILES	HepG2 viability	TDP1 cell noCPT	IL-1B inflam inh	DT40 TDP1 CPT	TGFb inhibitor	TDP1 inh
CCOc1cccc2cc(C(=O)NCc3ccc(Cl)cc3)c(=N)oc12	–	?	-65	?	–	–
COC(=O)c1c(OCc2ccccn2)cc(=O)n2c1CCN(Cc1cccc(C(F)(F)F)c1)CC2	·	–	·	–	·	·
C[C@]12c3[nH]c4cc(-c5ccco5)ccc4c3CCN1C(=O)[C@@H](CC(=O)NCc1cccc(C(F)(F)F)c1)C[C@@H]2C(=O)N1CCOCC1	–	?	-53	?	?	–
Cc1cccc2[nH]c3c(N4CC=C(c5ccc(F)cc5)CC4)ncnc3c12	–	15µM	-92	13µM	?	–
Cc1ccccc1CCNC(=O)c1ccc(Cn2c(=O)c3cccn3c3cccnc32)cc1	–	18.4µM	·	?	–	–
COc1ccc(-c2c(C)nn3c(N4CCN(c5ccccc5)CC4)cc(C)nc23)cc1OC	–	?	·	?	?	–
O=C(COC(=O)/C=C/c1ccc(S(=O)(=O)N2CCOCC2)cc1)NC1CCCCCCC1	–	–	–	–	–	–
O=C(NCc1ccccc1)c1cccn1-c1nnc(N2CCCCC2)s1	–	?	·	?	–	–
COc1ccccc1-c1cc(Nc2ccc(F)cc2)ncn1	·	23µM	·	?	·	·
COCCCNC(=O)CSc1nc(-c2ccc(OC)cc2)[nH]c1-c1ccc(OC)cc1	–	–	·	–	?	–
CCOC(=O)COc1ccccc1/C=C\[N+](=O)[O-]	8.9µM	1.6µM	-100	2.6µM	5.6µM	–
COc1ccc(NC(=O)Cn2c(C)cc(=O)c3ccccc32)cc1	–	12µM	–	10µM	?	–
Cc1cc(NC(=O)CCN2CCN(C)CC2)ccc1Br	–	–	–	–	–	·
Cc1oc(-c2ccc(C(=O)NCc3ccc(N(C)C)cc3)cc2)nc1COc1ccccc1	–	–	·	–	–	–
CN1CCN(C(=O)c2ccc3c(c2)N(Cc2ccc(F)cc2)C(=O)c2ccccc2S3(=O)=O)CC1	–	–	·	–	–	–
Cc1ccccc1CCN(C(=O)Cn1nnc2ccccc21)C(C(=O)NC(C)(C)C)c1ccsc1 (centres undefined)	–	26µM	–	18µM	?	–
OC(CNCc1ccco1)Cn1c2ccc(Br)cc2c2cc(Br)ccc21 (centres undefined)	–	18.4µM	-59.0	14.6µM	?	–
Cc1nc2ccccc2n1-c1nc(-c2ccco2)cc(C(F)(F)F)n1	–	2.9µM	?	3.7µM	?	–
Cc1ccc(S(=O)(=O)Nc2cc3c(cc2NCc2ccccc2)n(C)c(=O)n3C)cc1	–	16µM	·	9.2µM	–	–[12.3 µM]
CCCN1CCN(CCCNC(=O)c2cc3c(=O)n(C)c4ccccc4c3n2C)CC1	–	?	–	?	–	–
Cc1[nH]c2ccccc2c1C1(O)C(=O)N(Cc2ccc3c(c2)OCO3)c2ccccc21 (centres undefined)	–	5.17µM	–	3.26µM	?	–
COc1ccc(OCC(=O)N2CCN(c3nnc(-c4ccc(C)cc4)c4ccccc34)CC2)cc1	–	16µM	-84	16µM	–	·
O=C(NCc1ccccc1)c1ccc2c(c1)N(Cc1ccccc1)C(=O)c1ccccc1S2(=O)=O	–	?	·	–	·	–
Cc1c(C(N)=O)nnn1-c1ccc(Br)cc1	–	–	·	–	–	–
COc1ccccc1CN1CC2(CCN(C(=O)c3cc(C(F)(F)F)cc(C(F)(F)F)c3)CC2)C1	·	?	·	–	·	·
SMILES	HepG2 viability	TDP1 cell noCPT	IL-1B inflam inh	DT40 TDP1 CPT	TGFb inhibitor	TDP1 inh
C[C@H](NC(=O)Cc1ccccc1)C(=O)N1CCC2(CC1)NCCc1[nH]cnc12	–	–	–	–	–	–
COc1cccc(C(=O)NCC2Cc3c(F)ccc(-c4ncccn4)c3O2)c1OC (centres undefined)	·	?	·	–[9.04 µM]	·	·
COc1cc(NC(=O)C(OC(=O)CNC(=O)c2ccccc2)c2ccccc2)cc(C(F)(F)F)c1 (centres undefined)	·	·	·	·	·	–
COc1cccc(C2CN(c3ccc(F)cc3F)N=C2c2cccs2)c1OC (centres undefined)	–	?	–	16µM	–	?
N=C(N)SCc1cccc2c(=O)cc(-c3ccccc3)oc12	–	7.08µM	·	4.47µM	?	·
CC1Cc2ccccc2N1C(=O)CSc1nnnn1C (centres undefined)	–	–	–	–	–	–
CC#CCN1c2ccccc2[C@]23C[C@@H](C(=O)OC)N(C(=O)c4cccs4)C2=NC(C(=O)OC)=C(C(=O)OC)[C@H]13	·	·	·	·	·	–[12.3 µM]
COc1ccc(C(CCNCc2ccc(OC(C)C)cc2)c2ccccc2OC)cc1 (centres undefined)	11µM	16µM	-89	23µM	14µM	·
CN(C(=O)COc1ccccc1C(=O)NCCOc1ccccc1)c1ccccc1	–	2.3µM	-97	2.3µM	?	–
O=C(COc1ccccc1)N1CCN(c2nnc(-c3ccccc3)c3ccccc23)CC1	–	16µM	–	13µM	–	–
COC(=O)c1c(C)[nH]c(C(=O)OCc2csc(CC(=O)Nc3ccccc3C)n2)c1C	–	?	–	–	–	–
Cc1nc2c(sc3nc(N4CCOCC4)c4c(c32)CC(C)(C)OC4)c(-c2ccccc2)c1C(=O)O	–	?	–	26µM	?	–
OC1c2c(F)cccc2N=C2CCCCN21 (centres undefined)	–	?	–	8.2µM	–	·
CC(=O)N1CCN(S(=O)(=O)c2cccc(C(=O)Nc3ccc(F)c(F)c3)c2)CC1	–	?	–	?	–	·
CCN(Cc1ccccc1)C(=O)Cn1c(=O)n(-c2ccccc2)c(=O)c2c1c1cc(C)ccc1n2C	–	3.66µM	·	9.2µM	–	–
O=C(/C=C/C(Cl)(Cl)Cl)Nc1ccc(Cl)cc1	13µM	5.2µM	-104	4.6µM	?	·
ON=C1c2ccccc2-c2cc(Br)ccc21	–	?	-52.1	7.31µM	–	·
COc1cc(C(=O)NCC2(c3ccccc3)CCCC2)cc(OC)c1OC	–	15µM	–	15µM	–	–
CC(C)(C)S(=O)N1Cc2cc(C(=O)NCc3ccc4c(c3)OCO4)nc(-c3cccc(-c4ccccc4)c3)c2[C@@H]1CCO (some centres undefined)	–	?	–	23µM	–	·
O=C(c1ccco1)N1CCCN(C(=O)c2ccco2)CC1	–	–	–	?	–	–
CC(=O)c1cccc(S(=O)(=O)Nc2cccc(S(=O)(=O)NC3=NCCC3)c2)c1	–	–	–	–	–	–
C[C@H](N)C(=O)NCC(=O)N[C@H]1CSSC[C@@H](C(=O)O)NC(=O)[C@H](CO)NC(=O)[C@H]([C@@H](C)O)NC(=O)[C@H](Cc2ccccc2)NC(=O)[C@H]([C@@H](C)O)NC(=O)[C@H](CCCCN)NC(=O)[C@@H](Cc2c[nH]c3ccccc23)NC(=O)[C@H](Cc2ccccc2)NC(=O)[C@H](Cc2ccccc2)NC(=O)[C@H](CC(N)=O)NC(=O)[C@H](CCCCN)NC1=O	·	·	·	·	·	–
CCOc1ccc(N(CC(=O)Nc2cccc(N(C)S(C)(=O)=O)c2)S(=O)(=O)c2ccccc2)cc1	–	?	–	21µM	?	–
Clc1ccc(Cn2ncc3c(N4CCCCC4)ncnc32)cc1	–	20.6µM	–	16.4µM	–	–
